# Measurements reported in the supplement of paper PMC4466140.
# Legend:
# Assay in all cases: SPOT peptide array binding signal intensity (averaged, normalized) (arbitrary units (background-subtracted, floor 0; scale differs between SH3 domains)); higher = stronger binding of the SH3 domain to the peptide
# [1] = molecular target: AgAbp1
# Procedure, shortened: (§1)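 The binding signal is the normalized, background-subtracted spot intensity averaged over replicates; its arbitrary units differ between domains. It was obtained by incubating 10 μg/ml GST-fused SH3 domains from four yeast species overnight at 4°C in TBS-based blocking buffer on cellulose membranes with synthetic 15-mer peptides, cysteines replaced by serines, then detecting with anti-GST antibody, HRP anti-mouse secondary and luminol.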
# [2] = molecular target: AgBbc1
# Procedure, shortened: as §1
# [3] = molecular target: AgBem1-D1
# Procedure, shortened: as §1
# [4] = molecular target: AgBzz1-D1
# Procedure, shortened: as §1
# [5] = molecular target: AgBzz1-D2
# Procedure, shortened: as §1
# [6] = molecular target: AgCyk3
# Procedure, shortened: as §1
# [7] = molecular target: AgFus1
# Procedure, shortened: as §1
# [8] = molecular target: AgHof1
# Procedure, shortened: as §1
# [9] = molecular target: AgHse1
# Procedure, shortened: as §1
# [10] = molecular target: AgLsb1
# Procedure, shortened: as §1
# [11] = molecular target: AgLsb4
# Procedure, shortened: as §1
# [12] = molecular target: AgMyo5
# Procedure, shortened: as §1
# [13] = molecular target: AgNbp2
# Procedure, shortened: as §1
# [14] = molecular target: AgRvs167
# Procedure, shortened: as §1
# [15] = molecular target: AgSho1
# Procedure, shortened: as §1
# [16] = molecular target: AgSla1-D1-D2
# Procedure, shortened: as §1
# [17] = molecular target: AgSla1-D3
# Procedure, shortened: as §1
# [18] = molecular target: CaAbp1-D1
# Procedure, shortened: as §1
# [19] = molecular target: CaAbp1-D2
# Procedure, shortened: as §1
# [20] = molecular target: CaBbc1
# Procedure, shortened: as §1
# [21] = molecular target: CaBem1-D1
# Procedure, shortened: as §1
# [22] = molecular target: CaBzz1-D1
# Procedure, shortened: as §1
# [23] = molecular target: CaBzz1-D2
# Procedure, shortened: as §1
# [24] = molecular target: CaCyk3
# Procedure, shortened: as §1
# [25] = molecular target: CaFus1
# Procedure, shortened: as §1
# [26] = molecular target: CaHof1
# Procedure, shortened: as §1
# [27] = molecular target: CaHse1
# Procedure, shortened: as §1
# [28] = molecular target: CaLsb1
# Procedure, shortened: as §1
# [29] = molecular target: CaLsb4
# Procedure, shortened: as §1
# [30] = molecular target: CaMyo5
# Procedure, shortened: as §1
# [31] = molecular target: CaNbp2
# Procedure, shortened: as §1
# [32] = molecular target: CaRvs167
# Procedure, shortened: as §1
# [33] = molecular target: CaRvs167-3
# Procedure, shortened: as §1
# [34] = molecular target: CaSho1
# Procedure, shortened: as §1
# [35] = molecular target: CaSla1-D1-D2
# Procedure, shortened: as §1
# [36] = molecular target: CaSla1-D3
# Procedure, shortened: as §1
# [37] = molecular target: ScAbp1
# Procedure, shortened: as §1
# [38] = molecular target: ScBbc1
# Procedure, shortened: as §1
# [39] = molecular target: ScBem1-D1
# Procedure, shortened: as §1
# [40] = molecular target: ScBzz1-D1
# Procedure, shortened: as §1
# [41] = molecular target: ScBzz1-D2
# Procedure, shortened: as §1
# [42] = molecular target: ScCyk3
# Procedure, shortened: as §1
# [43] = molecular target: ScFus1
# Procedure, shortened: as §1
# [44] = molecular target: ScHof1
# Procedure, shortened: as §1
# [45] = molecular target: ScHse1
# Procedure, shortened: as §1
# [46] = molecular target: ScLsb1
# Procedure, shortened: as §1
# [47] = molecular target: ScLsb2
# Procedure, shortened: as §1
# [48] = molecular target: ScLsb3
# Procedure, shortened: as §1
# [49] = molecular target: ScLsb4
# Procedure, shortened: as §1
# [50] = molecular target: ScMyo3
# Procedure, shortened: as §1
# [51] = molecular target: ScMyo5
# Procedure, shortened: as §1
# [52] = molecular target: ScNbp2
# Procedure, shortened: as §1
# [53] = molecular target: ScPex13
# Procedure, shortened: as §1
# [54] = molecular target: ScRvs167
# Procedure, shortened: as §1
# [55] = molecular target: ScSho1
# Procedure, shortened: as §1
# [56] = molecular target: ScSla1-D1-D2
# Procedure, shortened: as §1
# [57] = molecular target: ScSla1-D3
# Procedure, shortened: as §1
# [58] = molecular target: SpAbp1-D1
# Procedure, shortened: as §1
# [59] = molecular target: SpBbc1
# Procedure, shortened: as §1
# [60] = molecular target: SpBzz1-D1
# Procedure, shortened: as §1
# [61] = molecular target: SpBzz1-D2
# Procedure, shortened: as §1
# [62] = molecular target: SpCyk3
# Procedure, shortened: as §1
# [63] = molecular target: SpHof1
# Procedure, shortened: as §1
# [64] = molecular target: SpHof1-2
# Procedure, shortened: as §1
# [65] = molecular target: SpHof1-3
# Procedure, shortened: as §1
# [66] = molecular target: SpHse1
# Procedure, shortened: as §1
# [67] = molecular target: SpLsb1
# Procedure, shortened: as §1
# [68] = molecular target: SpLsb4
# Procedure, shortened: as §1
# [69] = molecular target: SpMyo1
# Procedure, shortened: as §1
# [70] = molecular target: SpNbp2
# Procedure, shortened: as §1
# [71] = molecular target: SpPex13
# Procedure, shortened: as §1
# [72] = molecular target: SpRvs167
# Procedure, shortened: as §1
# [73] = molecular target: SpSla1-D1-D2
# Procedure, shortened: as §1
# [74] = molecular target: SpSla1-D3
# Procedure, shortened: as §1
binder,measurement,setting,value
NGRRRPKFRVQLSGN,SPOT peptide array binding signal intensity,[1],206
same,SPOT peptide array binding signal intensity,[2],71
same,SPOT peptide array binding signal intensity,[3],339
same,SPOT peptide array binding signal intensity,[4],84
same,SPOT peptide array binding signal intensity,[5],46
same,SPOT peptide array binding signal intensity,[6],5
same,SPOT peptide array binding signal intensity,[7],1440
same,SPOT peptide array binding signal intensity,[8],47.8
same,SPOT peptide array binding signal intensity,[9],1600
same,SPOT peptide array binding signal intensity,[10],16.5
same,SPOT peptide array binding signal intensity,[11],379
same,SPOT peptide array binding signal intensity,[12],1.5
same,SPOT peptide array binding signal intensity,[13],430
same,SPOT peptide array binding signal intensity,[14],9
same,SPOT peptide array binding signal intensity,[15],269
same,SPOT peptide array binding signal intensity,[16],462
same,SPOT peptide array binding signal intensity,[17],13
same,SPOT peptide array binding signal intensity,[18],596
same,SPOT peptide array binding signal intensity,[19],855
same,SPOT peptide array binding signal intensity,[20],134
same,SPOT peptide array binding signal intensity,[21],74.5
same,SPOT peptide array binding signal intensity,[22],185
same,SPOT peptide array binding signal intensity,[23],114
same,SPOT peptide array binding signal intensity,[24],33
same,SPOT peptide array binding signal intensity,[25],3650
same,SPOT peptide array binding signal intensity,[26],0.75
same,SPOT peptide array binding signal intensity,[27],202
same,SPOT peptide array binding signal intensity,[28],4
same,SPOT peptide array binding signal intensity,[29],238
same,SPOT peptide array binding signal intensity,[30],4
same,SPOT peptide array binding signal intensity,[31],762
same,SPOT peptide array binding signal intensity,[32],80.3
same,SPOT peptide array binding signal intensity,[33],232
same,SPOT peptide array binding signal intensity,[34],1190
same,SPOT peptide array binding signal intensity,[35],295
same,SPOT peptide array binding signal intensity,[36],84
same,SPOT peptide array binding signal intensity,[37],130
same,SPOT peptide array binding signal intensity,[38],28.8
same,SPOT peptide array binding signal intensity,[39],166
same,SPOT peptide array binding signal intensity,[40],41
same,SPOT peptide array binding signal intensity,[41],104
same,SPOT peptide array binding signal intensity,[42],131
same,SPOT peptide array binding signal intensity,[43],2430
same,SPOT peptide array binding signal intensity,[44],6.5
same,SPOT peptide array binding signal intensity,[45],3000
same,SPOT peptide array binding signal intensity,[46],6
same,SPOT peptide array binding signal intensity,[47],14
same,SPOT peptide array binding signal intensity,[48],719
same,SPOT peptide array binding signal intensity,[49],42.5
same,SPOT peptide array binding signal intensity,[50],1.5
same,SPOT peptide array binding signal intensity,[51],4.75
same,SPOT peptide array binding signal intensity,[52],489
same,SPOT peptide array binding signal intensity,[53],4
same,SPOT peptide array binding signal intensity,[54],52.7
same,SPOT peptide array binding signal intensity,[55],2060
same,SPOT peptide array binding signal intensity,[56],693
same,SPOT peptide array binding signal intensity,[57],6.5
same,SPOT peptide array binding signal intensity,[58],561
same,SPOT peptide array binding signal intensity,[59],13
same,SPOT peptide array binding signal intensity,[60],162
same,SPOT peptide array binding signal intensity,[61],0.75
same,SPOT peptide array binding signal intensity,[62],4
same,SPOT peptide array binding signal intensity,[63],269
same,SPOT peptide array binding signal intensity,[64],12.5
same,SPOT peptide array binding signal intensity,[65],788
same,SPOT peptide array binding signal intensity,[66],1140
same,SPOT peptide array binding signal intensity,[67],10.5
same,SPOT peptide array binding signal intensity,[68],294
same,SPOT peptide array binding signal intensity,[69],18.8
same,SPOT peptide array binding signal intensity,[70],1300
same,SPOT peptide array binding signal intensity,[71],62.5
same,SPOT peptide array binding signal intensity,[72],14.2
same,SPOT peptide array binding signal intensity,[73],≤ 0
same,SPOT peptide array binding signal intensity,[74],43
